Sampled rows, rich in hits. Any-hit rate of the full collection: about 4.2%.
SMARCA2 activ = increases SMARCA2 function in MMTV reporter cells. hit rate 1% among 370,000. activation, % at 9.1 µM. AID 652017. MG213 cells, MMTV-luciferase reporter, dexamethasone, overnight; in the data active means activation above about 7.8%;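 further: 0% = vehicle wells and 100% = reference activator wells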
DAX1 inh = inhibitors of DAX1 repression of SF-1 activated StAR promoter. hit rate 1.1% among 370,000. inhibition, % at 6.8 µM. HEK293T StAR-luciferase reporter, SF-1/DAX-1 repression relief;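 active means inhibition above the mean over all tested compounds plus 3 SD, cut at about 3.6% in these data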;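 further: 0% = DAX-1 cells with DMSO and 100% = cells lacking DAX-1 with DMSO; higher inhibition means more luminescence from relief of DAX-1 repression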
ssDAF12 agonist = activators of S. stercoralis DAF-12 nuclear receptor | HEK293 ssDAF-12/GRIP1 lit1-tk-luc reporter, luminescence; % of 3 µM dafachronic acid response | activation, % at 6.8 µM | hit rate 1% among 370,000;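 active means activation above the mean over all tested compounds plus 3 SD, cut at about 0.9% in these data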;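 further: 0% = DMSO-only wells and 100% = 3 µM delta7-dafachronic acid wells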
hcDAF-12 act = activators of H. contortus DAF-12 nuclear receptor | HEK293 hcDAF-12 lit1-tk-luc reporter, luminescence; 0% DMSO, 100% Δ7-dafachronic acid | activation, % at 6.8 µM | hit rate 1.4% among 370,000 | AID 652067;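 active means activation above the mean of all tested compounds plus 3 SD, cut at about 5.5% in these data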;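 further: 100% = response to 3 µM Δ7-dafachronic acid high control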
hgDAF-12 ag = hgDAF-12 agonism, primary luciferase screen; HEK293 GAL4-hgDAF12 UAS-luciferase reporter, agonist luminescence; normalized to butyrate control; activation, % at 6.8 µM; hit rate 1.8% among 370,000; AID 687014;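 active means activation above a cutoff set at the mean of all screened compounds plus 3 SD, cut at about 10% in these data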;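 further: 0% = DMSO wells and 100% = sodium butyrate wells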
DAX1 conf = confirmation of human DAX1 (NR0B1) inhibitors | hit rate 87% among 2,400 | HEK293T StAR-promoter luciferase reporter, SF-1/DAX-1 repression | shares compounds with DAX1 inh | AID 652134 | inhibition, % at 6.8 µM;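 active means inhibition above the average of every tested compound plus 3 SD, cut at about 3.8% in these data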;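 further: 0% = DAX-1 cells with DMSO and 100% = no DAX-1 control cells with DMSO; active compounds raise luminescence by relieving repression of the StAR reporter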
Target sequence (P51843 whole entry, looked up): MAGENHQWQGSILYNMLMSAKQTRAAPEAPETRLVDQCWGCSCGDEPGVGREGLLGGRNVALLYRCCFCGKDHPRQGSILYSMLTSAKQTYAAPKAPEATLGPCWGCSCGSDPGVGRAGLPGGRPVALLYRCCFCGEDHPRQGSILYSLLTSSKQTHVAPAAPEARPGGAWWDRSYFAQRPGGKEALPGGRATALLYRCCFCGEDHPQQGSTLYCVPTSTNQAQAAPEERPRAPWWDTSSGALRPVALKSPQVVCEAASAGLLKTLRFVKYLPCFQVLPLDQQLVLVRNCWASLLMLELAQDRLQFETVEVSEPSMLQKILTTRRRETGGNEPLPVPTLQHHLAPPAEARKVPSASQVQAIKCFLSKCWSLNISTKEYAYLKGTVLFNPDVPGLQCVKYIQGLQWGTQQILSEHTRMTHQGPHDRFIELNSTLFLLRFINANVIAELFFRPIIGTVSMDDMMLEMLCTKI
SF1 AF2mut Luc = nonselective inhibitor or artifact in SF-1 mutant DAX1 counter-screen; shares compounds with DAX1 inh; HEK293 StAR-luciferase, SF-1 AF2 mutant, luminescence; inhibition, % at 6.8 µM; hit rate 78% among 2,400;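 active means inhibition above the mean of all tested compounds plus 3 SD, cut at about 3% in these data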;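 further: 0% = DAX-1 transfected cells with DMSO and 100% = cells without DAX-1 with DMSO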
SMARCA2 act conf = SMARCA2 activation, confirmation screen; shares compounds with SMARCA2 activ; MG213 cells, MMTV-luciferase with dexamethasone, luminescence, overnight; MG213 cells expressing E1A, Rb sequestered; DMSO wells 0%, reference activator 100%; activation, % at 9.1 µM; hit rate 30% among 3,500; AID 652260;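 active means activation above its plate's cutoff, the mean activation of tested wells plus 3 SD, cut at about 7.9% in these data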
GAL4-VP16 Luc = GAL4-VP16 reporter activation counter-screen; shares compounds with SMARCA2 activ; HEK293 GAL4-VP16 pG5luc reporter, luciferase luminescence; scaled: DMSO wells 0%, SAHA wells 100%; activation, % at 9.1 µM; hit rate 41% among 3,500; AID 686939;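 active means activation above the solvent-only control well mean plus 3 SD, averaged across control plates, cut at about 5.2% in these data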
LXRb hcDAF ctr = LXR-beta agonism as hcDAF-12 counter-screen. shares compounds with hcDAF-12 act. HEK293 Gal4-LXR tk-luc reporter, luminescence, 24 h; normalized: DMSO 0%, positive control 100%. activation, % at 6.8 µM. 3,400 tested, under 10 active;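 active means mean percent activation of the reporter above a cutoff set as the average over tested compounds plus their standard deviation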
hcDAF12 ag = hcDAF-12 agonism, confirmation assay; shares compounds with hcDAF-12 act; HEK293 hcDAF-12 lit1-tk-luc reporter, luminescence; % of Δ7-dafachronic acid response; activation, % at 6.8 µM; hit rate 61% among 3,400; AID 743032;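 active means mean activation across triplicate tests above the threshold derived from the earlier primary screen, cut at about 5.5% in these data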;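 further: 0% = DMSO only wells and 100% = 3 µM Δ7-dafachronic acid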
Numbers without * were called inactive; · = not tested or not shown.

SMILES | SMARCA2 activ | DAX1 inh | ssDAF12 agonist | hcDAF-12 act | hgDAF-12 ag | DAX1 conf | SF1 AF2mut Luc | LXRb hcDAF ctr | hcDAF12 ag | others
CC(C)C[C@H](NC1(C(=O)NCCc2c[nH]c3ccccc23)CCOCC1)C(=O)NCCCc1ccccc1 | · | · | -1.5 | -0.5 | 0.4 | · | · | · | ·
Cc1ccc(-c2csc(N)n2)cc1 | 3.5 | 2.1 | -0.8 | 4.7 | 8.8 | · | · | · | ·
Cc1ccc2nc(-c3sc4nc(C)ccc4c3N)[nH]c2c1 | 4.8 | 5.8* | 3.2* | 14.2* | 15.0* | 18.9* | 13.1* | 3.2 | 28.1*
O=C(Nc1nc2c(F)cc(F)cc2s1)c1ccco1 | 1.9 | 5.6* | 0.4 | 9.1* | 12.0* | 10.8* | 6.3* | 1.4 | 4.9
Cc1c(Cl)c([N+](=O)[O-])nn1Cc1ccc(C(=O)Nc2ccc(Cl)cn2)o1 | -2.1 | 0.0 | -1.8 | -1.2 | -1.3 | · | · | · | ·
COc1ccc(/C(N)=N/OC(=O)c2cccs2)cc1 | 1.5 | 5.2* | 4.4* | 10.1* | 11.9* | 14.0* | 9.6* | 1.4 | 3.7
CN(C)CCN(C(=O)c1cccs1)c1nc2cc3c(cc2s1)OCCO3 | 2.8 | 5.1* | 1.4* | 7.0* | 4.2 | 4.7* | 5.0* | 0.5 | 1.6
COc1cccc(C(=O)Nc2nnc(C(C)C)s2)c1 | -1.0 | 4.8* | 0.2 | 6.8* | 9.8 | 9.0* | 3.1* | 1.4 | 7.3*
COc1ccc(-n2nc3cc(C)c(N)c(Br)c3n2)cc1 | 8.4* | 5.2* | 3.2* | 19.8* | 14.0* | 10.5* | 4.8* | 1.6 | 17.3* | SMARCA2 act conf=10.6*;GAL4-VP16 Luc=11.1*
Nc1nc(-c2ccccc2)nc2sc3c(c12)CCCC3 | 0.9 | 8.3* | 3.0* | 20.7* | 18.0* | 16.6* | 6.5* | 2.1 | 17.3*
c1ccc2c(c1)COc1c3cc4c(cc3nn1-2)OCO4 | 9.5* | 8.7* | 1.2* | 11.2* | 29.2* | 17.9* | 9.1* | 1.4 | 12.7* | SMARCA2 act conf=15.2*;GAL4-VP16 Luc=10.6*
NC(=O)c1ccccc1OCC(=O)Nc1ccc(Cl)c(Cl)c1 | 3.3 | 6.9* | 2.2* | 10.5* | 18.1* | 20.6* | 8.9* | 1.8 | 10.8*
O=C(CCN1C(=O)NC2(CCCC2)C1=O)Nc1ccc(-c2nc3ccccc3s2)cc1 | 1.4 | 5.8* | 1.0* | 7.7* | 13.1* | 12.8* | 5.8* | 1.3 | 7.6*
CC(C)[C@H](NC(=O)OC(C)(C)C)c1cc(C(=O)N(C)CCN(C)C)c(N)s1 | -2.0 | 1.5 | -1.3 | -0.3 | 2.2 | · | · | · | ·
CC(COc1ccc([N+](=O)[O-])cc1Cl)CN1CCC(C(O)(c2ccccc2)c2ccccc2)CC1 (stereo unspecified) | -2.9 | 0.1 | -1.3 | -2.4 | 1.3 | · | · | · | ·
Clc1ccc(OCc2nc(-c3ccncc3)no2)c(Br)c1 | 1.5 | 5.9* | 1.2* | 8.3* | 12.8* | 11.8* | 8.5* | 1.2 | 6.2*
S=c1[nH]ncn1/N=C/c1ccc(Br)cc1 | 0.3 | -0.1 | -1.4 | -1.7 | 0.1 | · | · | · | ·
C=CCN(C(=O)[C@@H](C)[C@@H](O)c1ccc(C(C)=O)cc1)c1ccccc1 | -2.2 | -0.5 | -0.8 | -2.9 | -1.4 | · | · | · | ·
Clc1ccc(C=Cc2ccccn2)c(Cl)c1 | 2.2 | 7.9* | 1.2* | 8.2* | 12.9* | 11.6* | 6.8* | 1.2 | 14.8*
c1ccc(OCc2nnc(SCc3nc4ccccc4[nH]3)n2-c2ccccc2)cc1 | -4.8 | -0.8 | -1.7 | -0.6 | -0.6 | · | · | · | ·
N#CCn1c(CCl)nc2ccccc2c1=O | -0.1 | -0.1 | -0.6 | -0.4 | -2.9 | · | · | · | ·
COc1ccc(-c2cn3ccc4ccccc4c3n2)cc1 | 1.7 | 7.1* | 5.2* | 23.4* | 18.5* | 18.5* | 9.6* | 2.1 | 23.1*
O=C(NNC(=O)c1cc2ccccc2o1)c1ccc(Cl)cc1 | 0.5 | -0.1 | -1.7 | -1.7 | 1.7 | · | · | · | ·
Nc1nn(-c2cccc(F)n2)cc1-c1ccc(Cl)cc1 | 4.1 | 5.9* | 1.4* | 11.0* | 18.4* | 12.6* | 5.3* | 1.9 | 9.8*
CN(C)C(=O)c1cccc(-c2cnc3c(NC=O)cc(-c4ccc(N(C)C)cc4)cn23)c1 | 0.4 | -2.0 | -2.2 | -4.0 | -2.3 | · | · | · | ·
SMILES | SMARCA2 activ | DAX1 inh | ssDAF12 agonist | hcDAF-12 act | hgDAF-12 ag | DAX1 conf | SF1 AF2mut Luc | LXRb hcDAF ctr | hcDAF12 ag | others
C=CCN1C(=O)[C@@H](CC(=O)N2CCCC2)[C@]2(C(=O)OCC)CCCCC/C=C/12 | -3.5 | 1.1 | -1.3 | -0.1 | -3.1 | · | · | · | ·
CC1(C(=O)Nc2ccc3c(c2)OCCO3)CSCC(=O)N1C1CC1 (stereo unspecified) | -0.9 | -0.3 | -0.4 | -1.4 | 2.0 | · | · | · | ·
CCOC(=O)c1sc(=NC(=O)c2cccc(Br)c2)n(C)c1C | 0.4 | 0.0 | -0.6 | 1.4 | 5.2 | · | · | · | ·
O=C(C(=O)N1CCC(CNS(=O)(=O)c2cccc3ccccc23)CC1)c1cccs1 | -0.8 | -0.6 | -1.1 | 0.1 | -1.1 | · | · | · | ·
CCN(C[C@H]1N[C@@](Cc2ccccc2)(C(=O)OC)[C@H]2C(=O)N(C)C(=O)[C@@H]12)C(=O)c1ccc(F)cc1 | 3.0 | 2.0 | -0.9 | -0.5 | -1.6 | · | · | · | ·
O=c1cc(-c2ccccc2)oc2ccc3ccccc3c12 | 2.2 | 4.6* | 0.7 | 8.7* | 4.8 | 0.1 | -3.8 | 0.6 | 9.8*
COc1ccc(/C=N\NC(=O)c2sccc2C)cc1Cn1nc(C)cc1C | 5.8 | 9.9* | 1.2* | 7.2* | 11.2* | 0.8 | -3.9 | 0.0 | 4.2
COc1ccc(-c2nc3ccccc3s2)cc1 | 3.3 | 6.1* | 0.4 | 12.2* | 12.6* | 13.7* | 3.6* | 1.6 | 12.9*
O=C(c1ccc2oc(CCc3ccccc3)nc2c1)N1CCC(O)CC1 | 5.4 | 8.1* | 0.2 | 8.2* | 11.0* | 13.2* | 4.9* | 1.1 | 6.9*
Cn1c(-c2ccccn2)[n+](C)c2ccccc21 | -0.4 | 0.0 | -0.6 | 0.3 | 3.1 | · | · | · | ·
CN(c1ccc(O)cc1)c1nc(-c2ccccc2)cs1 | -1.1 | 5.0* | -0.3 | 8.8* | 19.6* | 11.8* | 6.0* | 1.6 | 6.2*
